# Experimental data: PubChem BioAssay AID743449 (Broad Institute, 2014)
# The whole screen tested about 9,900 compounds, of which about 90 (0.9%) were called active. Roughly 2% stayed inconclusive and do not appear here. This is one part of a sample in which actives are shown more often than they occur.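 The calls were made as follows: active = mean normalized replicate activity at least 50 and at least half of replicates each reaching 50; inconclusive = only one of the two criteria met; inactive = neither criterion met.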
# Assay: reduction of CTGF mRNA in DLD1 cells – DLD1 colon cancer cells, RT-qPCR, single point, primary screen (AID 743449);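 also: 0% = neutral control wells and 100% = dasatinib control wells; higher means stronger suppression of CTGF expression like dasatinib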
# Settings: 24 h, at 12.5 µM, active compounds read high
row,SMILES,inhibition
1,COc1ccccc1-c1cccc(-c2nc(C(=O)NCc3ccncc3)cc3c2[C@H](CCO)N([S@@](=O)C(C)(C)C)C3)c1,19.4% (inactive)
2,O=C(Nc1ccccc1)[C@@H]1[C@@H](CO)[C@@H]2Cn3c(cccc3=O)[C@H]1N2C(=O)c1ccc(F)cc1,51.2% (active)
3,COc1ccc(NC(=O)N2CCCCN3[C@@H](CO)[C@H](c4ccc(-c5ccccc5F)cc4)[C@@H]3C2)cc1,59.6% (active)
4,C[C@H](CO)N1C[C@H](C)[C@H](CN(C)Cc2ccc(Oc3ccccc3)cc2)OCc2ccccc2-c2ccccc2C1=O,59% (active)
5,C[C@@H]1CN([C@H](C)CO)C(=O)c2ccccc2-c2ccccc2CO[C@@H]1CN(C)Cc1ccccc1C(F)(F)F,69.6% (active)
6,O=C1CCCCn2nncc2COC[C@H](Cc2ccccc2)N1,-21.7% (inactive)
7,COCC(=O)N1CC(=O)N2[C@H](CO)[C@H](c3ccc(C#CC4CC4)cc3)[C@H]2C1,25.9% (inactive)
8,C[C@H](CO)N1C[C@H](C)[C@H](CN(C)Cc2ccccc2C(F)(F)F)OCc2ccccc2-c2ccccc2C1=O,26.5% (inactive)
9,C[C@@H]1CN([C@H](C)CO)C(=O)Cc2cc(NC(=O)C3CCCCC3)ccc2O[C@H]1CN(C)Cc1ccc(Cl)c(Cl)c1,-7.16% (inactive)
10,NCC[C@H]1CC[C@H](NC(=O)NC2CCCCC2)[C@@H](CO)O1,23.6% (inactive)
11,CC(C)[C@H]1C(=O)N[C@H](c2cccc(Cl)c2)CC=CC[C@H](C)Oc2ccccc2C(=O)N1C (mixture of isomers),-2.2% (inactive)
12,C[C@H]1CN([C@@H](C)CO)C(=O)c2c(c3ccccc3n2C)-c2ccccc2CO[C@@H]1CN(C)S(=O)(=O)c1ccc([N+](=O)[O-])cc1,23.9% (inactive)
13,O=C1C[C@H](c2ccccc2)C(=O)N[C@H](c2ccccc2)C/C=C\C[C@H](c2ccccc2)N1,-5.88% (inactive)
14,COc1ccc(S(=O)(=O)N(C)C[C@H]2Oc3ccc(NC(=O)Nc4ccc(C(F)(F)F)cc4)cc3C(=O)N([C@@H](C)CO)C[C@@H]2C)cc1,-95.1% (inactive)
15,NCC[C@@H]1CC[C@@H](NC(=O)NC2CCCCC2)[C@@H](CO)O1,5.69% (inactive)
16,C[C@H](CO)N1C[C@H](C)[C@H](CN(C)C(=O)Nc2cccc(C(F)(F)F)c2)OCc2ccccc2-c2ccccc2C1=O,11.9% (inactive)
17,C[C@@H]1CN([C@@H](C)CO)C(=O)Cc2cc(NC(=O)C3CCCCC3)ccc2O[C@@H]1CN(C)Cc1ccc(Cl)c(Cl)c1,50.3% (active)
18,O=C(c1cccc(F)c1)N1CCCCN2[C@H](C1)[C@H](c1ccc(C#CC3(O)CCCC3)cc1)[C@@H]2CO,24% (inactive)
19,COCC(=O)Nc1ccc2c(c1)[C@H]1C[C@@H](CC(=O)N3CCOCC3)O[C@H](CO)[C@H]1O2,-2.81% (inactive)
20,COc1ccc(-c2ccc([C@H]3[C@H](CO)N4C(=O)CN(C(=O)C5CC5)C[C@@H]34)cc2)cc1,4.63% (inactive)
21,O=S(=O)(Cc1ccccc1)N1CC2(C1)[C@H](c1ccccc1)[C@H](CO)N2CC1CCCC1,63.5% (active)

row,SMILES,inhibition
1,C/C=C/c1ccc2c(c1)[C@@H]1[C@@H](CCN1S(=O)(=O)c1ccccc1OC)[C@H](CO)N2C,-5.93% (inactive)
2,O=C(Nc1ccc2c(c1)[C@H]1C[C@@H](CC(=O)N3CCc4ccccc4C3)O[C@H](CO)[C@H]1O2)c1ccc2c(c1)OCO2,56.2% (active)
3,COc1ccc([C@H]2C/C=C\C[C@@H](c3ccc4c(c3)OCO4)NC(=O)[C@@H](c3ccccc3)CC(=O)N2)c(OC)c1,58.4% (active)
4,COc1cccc(-c2ccc([C@H]3[C@@H](CO)N(C(=O)Cc4ccncc4)[C@H]3C#N)cc2)c1,-2.53% (inactive)
5,C[C@@H]1CN([C@@H](C)CO)C(=O)c2ccccc2-c2ccccc2CO[C@H]1CN(C)S(=O)(=O)c1cn(C)cn1,-9.13% (inactive)
6,C[C@@H]1CN([C@H](C)CO)C(=O)c2cccc(NC(=O)c3nc4ccccc4s3)c2O[C@@H]1CN(C)C(=O)Nc1ccc2c(c1)OCO2,6.24% (inactive)
7,Cc1noc(C)c1S(=O)(=O)N(C)C[C@H]1OCCCC[C@H](C)Oc2ccc(NC(=O)CCC(F)(F)F)cc2C(=O)N([C@@H](C)CO)C[C@@H]1C,8.01% (inactive)
8,Cc1noc(C)c1NC(=O)N(C)C[C@@H]1OCc2ccccc2-c2c(n(C)c3ccccc23)C(=O)N([C@H](C)CO)C[C@@H]1C,-14.8% (inactive)
9,CC(=O)N1CCCCN2[C@H](CO)[C@H](c3ccc(-c4ccccc4)cc3)[C@H]2C1,9.46% (inactive)
10,CCS(=O)(=O)Nc1ccc2c(c1)C(=O)N(C)[C@H]1CC[C@H](CC(=O)NCc3ccc(OC)cc3)O[C@@H]1CO2,-27.1% (inactive)
11,COc1ccc([C@H]2C/C=C\C[C@H](c3ccc4c(c3)OCO4)NC(=O)[C@H](c3ccccc3)CC(=O)N2)c(OC)c1,-62.1% (inactive)
12,CC(C)[C@@H]1C(=O)N[C@H](c2cccc(Cl)c2)CC=CC[C@@H](C)Oc2ccccc2C(=O)N1C (mixture of isomers),14.5% (inactive)
13,Cc1cccc(S(=O)(=O)N[C@@H]2CC[C@@H](CCNC(=O)Nc3cc(F)ccc3F)O[C@H]2CO)c1,-12.4% (inactive)
14,COCC#Cc1ccc([C@@H]2[C@@H](CO)N3CCCCN(C(=O)NC4CCCC4)C[C@@H]23)cc1,-25.3% (inactive)
15,COc1ccccc1C#Cc1ccc([C@@H]2[C@@H](CO)N3CCCCN(C(=O)C4CCC4)C[C@H]23)cc1,4.8% (inactive)
16,CO[C@@H](CN(C)S(=O)(=O)c1ccc(C)cc1)[C@H](C)CN([C@H](C)CO)S(=O)(=O)c1cccc(Cl)c1,93.3% (active)
17,C[C@@H]1CN([C@@H](C)CO)C(=O)CCCn2nncc2CO[C@@H]1CN(C)C(=O)c1cc(-c2ccccc2)on1,55.9% (active)
18,O=C(CC1CC1)N1CC(=O)N2[C@H](CO)[C@@H](c3ccc(C#Cc4cccc(F)c4)cc3)[C@H]2C1,50.5% (active)
19,O=C(CN1CCOCC1)N1CC(=O)N2[C@H](CO)[C@H](c3ccc(-c4cccc(F)c4)cc3)[C@@H]2C1,-2.97% (inactive)
20,CO[C@H](CN(C)Cc1ccc2c(c1)OCO2)[C@@H](C)CN(C(=O)Nc1ccc(F)cc1)[C@H](C)CO,-17.7% (inactive)
21,CO[C@H](CN(C)S(=O)(=O)c1ccc(C)cc1)[C@@H](C)CN([C@@H](C)CO)S(=O)(=O)c1cccc(Cl)c1,6.82% (inactive)

row,SMILES,inhibition
1,CO[C@@H]1CN(C)C(=O)c2cc(NC(=O)Nc3cccc(Cl)c3)ccc2OC[C@@H](C)N(C(=O)Nc2c(C)noc2C)C[C@H]1C,19.6% (inactive)
2,CO[C@@H](CN(C)S(=O)(=O)c1ccc(C)cc1)[C@H](C)CN([C@@H](C)CO)S(=O)(=O)c1cccc(Cl)c1,78.9% (active)
3,COc1ccc(CN(C)C[C@H]2Oc3ccc(NC(=O)Nc4ccc5c(c4)OCO5)cc3CC(=O)N([C@@H](C)CO)C[C@@H]2C)cc1,-64.7% (inactive)
4,COc1ccc2c3c(n(C)c2c1)[C@@H](CO)N(C(C)=O)CC31CN(S(=O)(=O)c2ccccc2)C1,1.07% (inactive)
5,COCCNC(=O)c1cc2c(c(-c3cccc(C4=CCCCC4)c3)n1)[C@@H](CCO)N([S@](=O)C(C)(C)C)C2,-10.8% (inactive)
6,C[C@H]1CN([C@@H](C)CO)C(=O)CCCn2nncc2CO[C@H]1CN(C)C(=O)Nc1ccc2c(c1)OCCO2,-11.1% (inactive)
7,COc1ccc(NC(=O)N(C)C[C@H]2Oc3c(NC(=O)CCCCCC(=O)Nc4ccccc4N)cccc3C(=O)N([C@@H](C)CO)C[C@@H]2C)cc1,30.8% (inactive)
8,Cc1ccc(S(=O)(=O)N2CC[C@@H]3[C@@H](CO)Nc4ccc(-c5cccc(C(=O)N(C)C)c5)cc4[C@@H]32)cc1,4.93% (inactive)
9,O=C(NC[C@H]1N[C@H](CO)[C@@H]1c1ccc(-c2cncnc2)cc1)C1CCCCC1,-7.65% (inactive)
10,C[C@@H]1CN([C@@H](C)CO)C(=O)CCCn2nncc2CO[C@H]1CN(C)C(=O)c1cc(-c2ccccc2)on1,-32.7% (inactive)
11,O=C(C[C@@H]1CC[C@@H]2[C@H](COC[C@@H](O)CN2C(=O)c2cnccn2)O1)N1CCN(c2ccccc2)CC1,-2.5% (inactive)
12,Cc1cc(C(=O)Nc2ccc3c(c2)C(=O)N(C)[C@@H]2CC[C@@H](CC(=O)O)O[C@H]2CO3)no1,8.49% (inactive)
13,O=C(C[C@@H]1CC[C@H]2[C@@H](COC[C@H](O)CN2C(=O)Nc2ccc(Cl)cc2)O1)NCC1CCCCC1,4.31% (inactive)
14,CN1C(=O)c2cc(NC(=O)Nc3ccccc3Cl)ccc2OC[C@@H]2O[C@@H](CC(=O)O)CC[C@H]21,-2.71% (inactive)
15,C[C@H](CO)N1C[C@H](C)[C@H](CN(C)C(=O)Nc2ccc3c(c2)OCO3)Oc2c(NC(=O)c3nc4ccccc4s3)cccc2C1=O,14.1% (inactive)
16,COc1cccc(NC(=O)N[C@H]2CC[C@@H](CC(=O)N3CCN(C)CC3)O[C@@H]2CO)c1,-6.95% (inactive)
17,COc1ccc(S(=O)(=O)Nc2ccc3c(c2)C(=O)N([C@@H](C)CO)C[C@@H](C)[C@@H](CN(C)Cc2ccc(C(F)(F)F)cc2)OCCCC[C@H](C)O3)cc1,-37.9% (inactive)
18,CCCNC[C@@H]1[C@@H](c2ccc(C3=CCCCC3)cc2)[C@@H](CO)N1C(=O)C1CCC1,-79.5% (inactive)
19,N#Cc1cccc(-c2ccc3c(c2)[C@@H]2[C@@H](CCN2S(=O)(=O)c2ccc(F)cc2)[C@@H](CO)N3)c1,22.5% (inactive)
